Values joined by “and” are separate entries in the source; they are usually repeats but may differ in a detail not shown here. Identical values can stand only once. The whole screen tested about 73,000 compounds, of which about 1,800 (2.5%) were called active. A call without a number means that no potency is given here. Roughly 13% stayed inconclusive and do not appear here. Only a selection was taken, and actives are over-represented in it overall. Unmarked numbers belong to inactive results. Calls come from the whole dose curve; as a rule, active = well fitted activation curve with a large enough effect; inconclusive = small, poorly fitted or top-dose-only effect; inactive = no such curve, though single readings can be large or run the other way.

Experimental findings from PubChem BioAssay AID938 (National Center for Advancing Translational Sciences (NCATS), 2007) are described below.
Potency is the fitted concentration of half-maximal effect.

A short description of this assay: qHTS Assay for Agonists of the Thyroid Stimulating Hormone Receptor: Activators of Intracellular cAMP Concentrations in Parental HEK 293. Note: nearly all actives have a fitted effect of over 55% in size. To be noted: parental HEK293 CNG cAMP sensor, membrane potential fluorescence; series mostly up to 57.1 µM. The gist of the method:
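Counterscreen for endogenous-receptor signalling: CNG-channel HEK 293 cells report cAMP rise by membrane depolarization. After 60 min dye equilibration with 100 uM RO 20-1724, compounds incubated 30 min before bottom-read fluorescence at 590 nm.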
With `Cc1cc(N2CCN(Cc3ccc4c(c3)OCO4)CC2)n2ncnc2n1`, the Potency entry is “inactive”. In the case of `Brc1cc(Br)c(Oc2cc(Br)c(Br)cc2Br)cc1Br`, the Potency result is “inactive”. Still for that read-out and setting: for `Fc1ccccc1C(c1nnnn1Cc1ccc2c(c1)OCO2)N1CCN(Cc2ccccc2)CC1` (stereo not drawn) the value was “inactive”; for `COc1ccc(C(C(O)C(=O)c2c[nH]c3ccccc23)N2CCN(c3ccccc3)CC2)cc1` (stereo not drawn), “inactive”; for `O=C(Nc1nc(-c2ccc3c(c2)OCO3)cs1)c1ccncc1`, 20 µM (active).

Consider `CC(C)C(NC(=O)OCc1ccccc1)C(=O)OCC(=O)N1C(C)CCCC1C` (stereo not drawn), for which the Potency entry is “inactive”. On to `CCOC(=O)N1CCC(O)(c2cc(C)c(C)cc2C)CC1`, for which the Potency entry was “inactive”.

Take `Cc1cc(C)c2[nH]c(=O)c(C(c3nnnn3Cc3ccc4c(c3)OCO4)N3CCCC3)cc2c1` (stereo not drawn): the Potency entry was “inactive”. Take `CC(C)(C)NC(=O)C(c1ccco1)N(Cc1ccc2c(c1)OCO2)C(=O)Cn1nnc2ccccc21` (stereo not drawn): the Potency was 15.8 µM (active). As to `CCOC(=O)CSc1nnc(-c2cccc(Br)c2)o1`, the Potency result was “inactive”.

With `CCC(=O)Nc1ccccc1N1CCN(S(C)(=O)=O)CC1`, the Potency entry was “inactive”.

Regarding `CC1CCCN(Cc2nc3c(c(=O)n(C)c(=O)n3C)n2CC(=O)c2ccccc2)C1` (stereo not drawn), the Potency result is “inactive”. Turning to `CCCCOC(=O)NCN1C(=O)C2C3C=CC(C3)C2C1=O` (stereo not drawn), the Potency entry was “inactive”. For `CC(C)n1c(SCC(=O)Nc2ccccc2N2CCCCC2)nc2c1c(=O)n(C)c(=O)n2C`, the Potency is 20 µM (active).

Regarding `CCC[C@@H]1C[C@@]1(CCC)[C@@H](NC(=O)c1ccccc1)c1ccc(C(=O)OC)cc1`, the Potency is 7.94 µM (active). Turning to `C1CCC2OC2C1` (stereo not drawn), the Potency result was “inactive”.

For `Cc1ccc(N(CC(O)CN2CCCC2)S(=O)(=O)c2ccccc2)cc1` (stereo not drawn), the activation was 9.44% [at 11.4 µM]. In the case of `COC(=O)C(C(=O)OC)[C@@H]1CCCC(=O)C1`, the activation was 4.23% [at 11.4 µM]. `Cc1ccc(OCc2nc(C#N)c(N3CCCC3)o2)cc1`: the Potency is 20 µM (active). For `c1ccc(-c2oc3ncnc(N4CCOCC4)c3c2-c2ccccc2)cc1`, the Potency was 15.8 µM (active). For `O=C(O)COc1c(Cl)cc(Cl)c2cccnc12`, the activation is 14.2% [at 11.4 µM]. With `CN1CCN(c2ccc(NC(=O)COc3ccc(Cl)cc3Cl)cc2)CC1`, the Potency entry was “inactive”. With `N[C@@H](C(=O)O)c1ccc(P(=O)(O)O)cc1`, the Potency result is “inactive”. For `O=C(Nc1ccc(S(=O)(=O)N2CCCCC2)cc1)c1cnccn1`, the Potency result is “inactive”. `Cc1nc2nc[nH]n2c(=O)c1NC(=O)c1cccc(OCC(C)C)c1`: the Potency result is “inactive”. Regarding `O=S(=O)(NCC1CCCO1)c1ccc2ccccc2c1` (stereo not drawn), the Potency result is “inactive”.

As for `CC(C)(C)c1cc(CN2CCN(CCC#N)CC2)cc(C(C)(C)C)c1O`, the Potency is 7.94 µM (active). On to `Cc1cc(C)nc(N2CCN(c3ncnc4c3oc3ccccc34)CC2)n1`, for which the Potency entry was “inactive”.

Turning to `O=C(Nc1ccccc1N1CCN(C(=O)c2ccccc2)CC1)c1ccc2c(c1)OCO2`, the Potency result is “inactive”. As to `COc1ccc(NC(=O)CSc2nnc(-c3cccs3)n2Cc2ccco2)cc1OC`, the Potency result is “inactive”.

`O=C(c1cnccn1)N1CCC2(CCN(Cc3cc(C(F)(F)F)cc(C(F)(F)F)c3)CC2)CC1`: the Potency entry was “inactive”. Turning to `CC1CCCCN1CCCNC(=O)c1ccc(-n2c(=O)c(=O)[nH]c3ccccc32)cc1` (stereo not drawn), the Potency entry is “inactive”. On the same count and under the same terms, then `Cc1ccc(C(=O)N2CCN(C3CCCCC3)CC2)s1`, with “inactive”. As for `CC(C)CC1(C(=O)NCc2ccccn2)C=CCN1C(=O)c1ccccc1` (stereo not drawn), the Potency was 25.1 µM (active). On to `CCc1cc(=O)oc2cc(OCC(=O)N3CCCc4ccccc43)ccc12`, for which the Potency result is “inactive”. Turning to `Cc1cc(NC(=O)CN2CCCCC2C)nc2c1c(=O)oc1ccccc12` (stereo not drawn), the Potency result was “inactive”. Turning to `COc1ccc(COC(=O)N/N=C2/C[C@@H](O)[C@@H](O)[C@@H]3[C@@H]4C(=O)N([C@@H](C)c5ccccc5)C(=O)[C@H]4CC[C@@H]23)cc1`, the activation is -0.62% [at 11.4 µM].

For `CCCC(=O)C1=C(N(C)c2ccccc2)CC(C)(C)C(C(=O)OC)C1=O` (stereo not drawn), the Potency entry was “inactive”. In the case of `N#CC1=C(SCc2ccccc2)NC(=O)C(C#N)C12CCCC2` (stereo not drawn), the Potency is 31.6 µM (active).

Consider `Cc1cc(C)c(C#N)c(SCc2ccc3c(c2)OCO3)n1`, for which the Potency was 20 µM (active).

Turning to `O=C1C[C@@H](O)[C@@H](O)[C@H]2[C@@H]3C(=O)N(Cc4ccc5c(c4)OCO5)C(=O)[C@@H]3CC[C@H]12`, the activation was 0.478% [at 11.4 µM] and -2.17% [at 11.4 µM]. Regarding `Cc1ccc(C)c(N2CCN(C(=O)CCc3nc4ccccc4[nH]3)CC2)c1`, the Potency entry is “inactive”. Regarding `CCOC(=O)c1cc2occc2n1CC(=O)N1CCN(C(=O)c2ccco2)CC1`, the Potency entry is “inactive”. Consider `COC(=O)C1C(=O)c2c([nH]c(C(=O)OCCSC)c2C)CC1C` (stereo not drawn), for which the Potency result is “inactive”. In the case of `CNc1nc(-c2ccccc2OC)nc2ccccc12`, the Potency entry is “inactive”.

In the case of `COc1cc2c(cc1OC)C(c1ccc(C)o1)CC(=O)N2` (stereo not drawn), the Potency result was “inactive”. Same read-out and setting: then `CN(Cc1ccco1)c1cc(-c2ccccc2C(F)(F)F)ncn1`, with “inactive”; and `Cc1ccc2c(c1)c1ncnc(N3CCc4ccccc4C3)c1n2C`, with 25.1 µM (active). `O=C(O)CCCCC(=O)O`: the Potency entry was “inactive”.

For `CCOc1ccc(C(CC(=O)O)NC(=O)COc2ccccc2)cc1` (stereo not drawn), the Potency entry was “inactive”.

For the molecule `CS(=O)(=O)N1CCN(C(=O)c2cc3ccccc3oc2=O)CC1`, the Potency entry is “inactive”. Turning to `N#Cc1cc2[nH]c(=O)c(=O)[nH]c2cc1[N+](=O)[O-]`, the Potency entry is “inactive”. Take `Cc1ccc2nc(S(=O)(=O)O)[nH]c2c1`: the Potency result was “inactive”. On to `CC(C)N(C(=O)COC(=O)c1ccccc1C(=O)N1CCN(c2ccc(F)cc2)CC1)C(C)C`, for which the Potency result is “inactive”. Take `O=C1c2ccccc2C(O)N1Cc1ccccc1Cl` (stereo not drawn): the Potency result was “inactive”. Take `CCC[C@@H]1C[C@@]1(CCC)C(NC(=O)c1ccc(-c2ccccc2)cc1)c1cccc(Cl)c1` (stereo partly drawn): the Potency result is “inactive”.

`COCCOC(=O)C1=C(C)NC(=O)CC1c1cc2c(cc1Br)OCO2` (stereo not drawn): the Potency result is “inactive”.

Consider `CCOc1ccc(CN(Cc2ccco2)C(c2cccs2)c2nnnn2C(C)(C)C)cc1` (stereo not drawn), for which the Potency result is “inactive”.
